Compound activity deposited in PubChem by National Center for Advancing Translational Sciences (NCATS).
This is a sample that favours compounds with a hit; in the whole collection about 12% have one here.
HP1b binding inh: blocks HP1-beta chromodomain binding to methylated histone tails | AlphaScreen HP1-beta / biotin-H3K9me3 peptide binding | Potency, µM (series often up to 114 µM), without a hit: top-dose activity change, negative = inhibition, usual class: inhibitors | 390,000 compounds, 0.56% hits | AID 540317; also: nearly all actives have a fitted effect of over 70% in size
Target sequence (P83916 whole entry, looked up): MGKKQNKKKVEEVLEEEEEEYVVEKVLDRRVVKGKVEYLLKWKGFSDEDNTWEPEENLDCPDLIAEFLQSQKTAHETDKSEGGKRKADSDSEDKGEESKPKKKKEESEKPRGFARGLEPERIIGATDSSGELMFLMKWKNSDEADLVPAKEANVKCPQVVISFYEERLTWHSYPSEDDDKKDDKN
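AlphaScreen: HP1-beta (50 nM) preformed 30 min with biotin-H3(1-18)K9me3 peptide (50 nM) in PBS pH 7.4, 0.01% Tween-20. Compound added for 30 min at RT, then streptavidin donor/nickel chelate acceptor beads (10 ug/mL) for 30 min.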
JMJD2A Tudor inh: blocks the human JMJD2A Tudor domain; O75164; AlphaScreen JMJD2A-Tudor / H3K4me3 peptide binding; Potency, µM (top dose mostly 114 µM), for the others: at the highest dose activity change, negative = inhibition, hits mostly inhibitors; 390,000 compounds, 4.4% hits; AID 504339; also: % is scaled to controls: 0 for no effect and ±100 for the full control effect; nearly all actives have a fitted effect of over 50% in size
G9a block: blocks human histone lysine methyltransferase G9a; AID 504332; Potency, µM (highest dose often 102 µM), inactives show at the highest dose activity, negative = inhibition, hits mostly inhibitors; 350,000 compounds, 8.8% hits; G9a H3K9 monomethylation, AlphaScreen, 2 h; Q96KQ7; also: % is scaled to controls: 0 for no effect and ±100 for the full control effect; nearly all actives have a fitted effect of over 75% in size
Target sequence (Q96KQ7 913-1193 limits assumed): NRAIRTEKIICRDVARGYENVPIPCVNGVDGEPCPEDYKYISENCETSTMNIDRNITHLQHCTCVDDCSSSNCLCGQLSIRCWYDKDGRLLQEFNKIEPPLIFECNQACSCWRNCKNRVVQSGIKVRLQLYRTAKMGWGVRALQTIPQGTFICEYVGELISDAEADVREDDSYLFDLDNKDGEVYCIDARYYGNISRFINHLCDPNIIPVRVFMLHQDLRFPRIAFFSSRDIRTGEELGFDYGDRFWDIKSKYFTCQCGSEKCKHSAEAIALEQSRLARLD
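Step 1: enzyme (final 20 nM) with compound, 15 min RT. Step 2: substrate peptide 500 nM and SAM 20 uM, 2 h RT. Step 3: anti-H3K9me1 antibody and AlphaScreen beads, 10 min, then plate read.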
BAZ2B inh: inhibitors of human BAZ2B bromodomain. AlphaScreen BAZ2B-H3K14Ac peptide displacement. Potency, µM (series often up to 114 µM), without a hit: top-dose activity change, negative = inhibition, usual class: inhibitors. 360,000 compounds, 4.4% hits. AID 504333; also: % is scaled to controls: 0 for no effect and ±100 for the full control effect; nearly all actives have a fitted effect of over 60% in size
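Protein-peptide AlphaScreen: BAZ2B 50 nM, b-H3K14Ac 50 nM, 1x PBS pH 7.4 + 0.01% Tween-20. Preincubation 30 min RT; cpd 30 min RT (top 110 uM); beads 20 min RT, light-protected.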
PLK1 PBD inh: PLK1 (human) polo-box domain binding inhibition; Potency, µM, inactives show max response, negative = inhibition, usual class: inhibitors; AID 720504; P53350; 360,000 compounds, 2.8% hits; Plk1 PBD binding of FITC phosphopeptide, fluorescence polarization; also: series mostly up to about 57 µM; % is scaled to controls: 0 for no effect and ±100 for the full control effect; nearly all actives have a fitted effect of over 65% in size
Sfp inh: inhibitors of Bacillus subtilis Sfp phosphopantetheinyl transferase; AID 1490; 310,000 compounds, 3.5% hits; Potency, µM, inactives show largest response in the series, negative = inhibition, hits mostly inhibitors; Q9F4F7; Biochemical Sfp PPTase activity, qHTS;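 also: the enzyme is Sfp with the accession as filed and its product quenches rhodamine fluorescence; 0% = enzyme reaction without inhibitor and -100% = no enzyme wells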
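Step 1, compound plus 15 nM Sfp-PPTase, 15 min, room temperature. Step 2, add rhodamine-CoA (5 uM) and BHQ-2-YbbR (12.5 uM). Step 3, read 525/598 nm fluorescence at 0 and 30 min.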
Active calls of the source: *; [ ] = remark or other dose. Calls follow the shape of the dose curve; as a rule, active = well fitted curve in the direction sought with a large enough effect; inconclusive = small, poorly fitted or top-dose-only effect, or another doubt; inactive = no such curve, though single readings can be large; an effect the other way counts as inactive or inconclusive. Potency is read from the fitted curve at half-maximal effect.

CC(C)C(=O)Nc1ccc2nc(SCC(=O)N3CCCC3)sc2c1 was read as HP1b binding inh 40.8%, JMJD2A Tudor inh 3.6%, G9a block -2.0%[59 µM] and BAZ2B inh -16.3%.
For Cc1[nH]n(-c2ccccc2)c(=O)c1/C=N/N(C)c1ccccc1 the results were HP1b binding inh -16.8%, JMJD2A Tudor inh inconclusive, G9a block 12.6µM*, BAZ2B inh inconclusive, PLK1 PBD inh -12.3% and Sfp inh -17.9%.
For O=C(NCc1cccc(F)c1)c1ccc(N2C(=O)Cn3c(cc4sccc43)C2=O)cc1 the results were HP1b binding inh 0.4%, JMJD2A Tudor inh 79.4µM*, G9a block -4.9%[59 µM], BAZ2B inh -7.3%, PLK1 PBD inh inconclusive and Sfp inh 3.4%.
`Nc1nccc(-c2nn(-c3ccc(Cl)cc3)ccc2=O)n1` gave HP1b binding inh 45.0%, JMJD2A Tudor inh -2.0%, BAZ2B inh -1.3%, PLK1 PBD inh 2.0% and Sfp inh -4.3%.
`COC(=O)c1cc(C#N)c(=O)[nH]c1C` gave HP1b binding inh 45.2%, JMJD2A Tudor inh -1.0%, G9a block 8.2%, BAZ2B inh 1.3%, PLK1 PBD inh 3.0% and Sfp inh 11.3%.
O=C(OCC(=O)c1ccc(Cl)s1)c1ccccn1 was read as HP1b binding inh 16.7%, JMJD2A Tudor inh 31.6µM*, G9a block -10.3%[59 µM], BAZ2B inh 56.2µM*, PLK1 PBD inh -5.0% and Sfp inh -5.6%.
CN(C(=O)CSc1nc(-c2ccccc2)cn1N)C(c1ccccc1)c1ccccc1 was read as HP1b binding inh -25.7%, JMJD2A Tudor inh inconclusive, G9a block 17.8µM*, BAZ2B inh 44.7µM*, PLK1 PBD inh -7.9% and Sfp inh 8.2%.
For COCCNC(=O)COc1ccc(Br)cc1Cl the results were HP1b binding inh 38.3%, JMJD2A Tudor inh 0.3%, G9a block -2.7%[12.7 µM], BAZ2B inh -5.0%, PLK1 PBD inh 2.6% and Sfp inh 3.9%.
O=C1c2cccc3c([N+](=O)[O-])ccc(c23)C(=O)N1O was read as HP1b binding inh 14.2%, JMJD2A Tudor inh inconclusive, G9a block inconclusive, BAZ2B inh 50.1µM*, PLK1 PBD inh inconclusive and Sfp inh -20.7%.
Screening CC(=O)N1CCN(S(=O)(=O)c2cccc(C(=O)NC3CC3)c2)CC1 returned HP1b binding inh 23.8%, JMJD2A Tudor inh -11.6%, G9a block -44.4%[12.7 µM], BAZ2B inh -15.1% and PLK1 PBD inh -6.4%.
Screening COc1ccc(/C=C/C2=CC(C)(C)NC(=S)N2)cc1OC returned HP1b binding inh 15.7%, JMJD2A Tudor inh -35.5%, G9a block 44.7µM*, PLK1 PBD inh -27.3% and Sfp inh 13.3%.
For CCOC(=O)Nc1ccc2c(c1)nc1n2CCN(CCOC)C1 the results were HP1b binding inh 42.7%, JMJD2A Tudor inh -20.5%, G9a block -6.5%, BAZ2B inh 9.2%, PLK1 PBD inh -17.4% and Sfp inh 3.5%.
`COc1ccccc1C(=O)N1CCN(C(=O)COc2cccc(C)c2)CC1` gave HP1b binding inh 3.0%, JMJD2A Tudor inh -4.5%, G9a block -67.9%, BAZ2B inh 12.9%, PLK1 PBD inh -13.5% and Sfp inh 12.2%.
Screening O=C(Nc1cc(S(=O)(=O)N2CCOCC2)ccc1O)c1ccc2c(c1)S(=O)(=O)c1ccccc1C2=O returned HP1b binding inh inconclusive, JMJD2A Tudor inh inconclusive, G9a block 4.47µM*, BAZ2B inh inconclusive, PLK1 PBD inh 10.6µM* and Sfp inh 20µM*.
`COc1cc(/C=N/Nc2nc(=O)[nH]nc2C)cc(OC)c1O` gave HP1b binding inh -13.3%, JMJD2A Tudor inh inconclusive, G9a block inconclusive, BAZ2B inh 2.9%, PLK1 PBD inh 21.2µM* and Sfp inh 35.5µM*.
For Cc1cc(N2CCC(C)CC2)nc2ccc(NC(=O)/C=C/c3cccc(Cl)c3)cc12 the results were HP1b binding inh 11.3%, JMJD2A Tudor inh -28.7%, G9a block -32.1%[59 µM] and BAZ2B inh -17.0%.
COc1ccc(/C=N/Nc2cc(C)nc3c(C)cccc23)cc1 was read as HP1b binding inh 15.3%, JMJD2A Tudor inh inconclusive, G9a block -9.4%, BAZ2B inh inconclusive, PLK1 PBD inh -0.8% and Sfp inh inconclusive.
`CCC(=O)NNC(=O)CCC(=O)Nc1ccc(C)cc1C` gave HP1b binding inh -9.2%, JMJD2A Tudor inh -18.8%[11.4 µM], G9a block 14.7%, BAZ2B inh -10.1%, PLK1 PBD inh 23.8µM* and Sfp inh 11.2%.
For Cc1ccc(N=Nc2[nH]c3ccccc3c2O)cc1 the results were HP1b binding inh 32.4%, JMJD2A Tudor inh inconclusive, G9a block 14.1µM*, BAZ2B inh 56.2µM*, PLK1 PBD inh -21.2% and Sfp inh -13.7%.
CCOc1ccccc1NC(=O)COC(=O)c1nc2nccc(C)n2n1 was read as HP1b binding inh 9.3%[57 µM], JMJD2A Tudor inh -4.1% and PLK1 PBD inh -2.5%.
Screening CCOC(=O)c1ccc(NC(=O)c2cnc(N3CCCC3)nc2C)cc1 returned HP1b binding inh 44.6%, JMJD2A Tudor inh 8.3%, G9a block 8.3%[12.7 µM] and BAZ2B inh 0.1%.
For c1ccc(C2=Nn3c(nnc3-c3cccs3)SC2)cc1 the results were HP1b binding inh 12.0%, JMJD2A Tudor inh -7.8%, G9a block -1.8%, BAZ2B inh -11.9%, PLK1 PBD inh -1.8% and Sfp inh 27.0%.
Screening CC1=NN(C(N)=S)C(=O)C1N=Nc1ccccc1C(=O)O (stereo not given) returned HP1b binding inh 46.0%, JMJD2A Tudor inh 0.7%, G9a block 5.9%, BAZ2B inh -14.5%, PLK1 PBD inh -7.5% and Sfp inh 10.3%.
For N#CC1(NC(=O)COC(=O)c2nccnc2N)CCCCC1 the results were HP1b binding inh 22.7%, JMJD2A Tudor inh -15.2%, G9a block inconclusive, BAZ2B inh inconclusive and PLK1 PBD inh -6.3%.
For COc1cc(/C=N/NC(=O)c2ccc(-n3cccc3)cc2)ccc1O the results were HP1b binding inh -33.8%, JMJD2A Tudor inh inconclusive, G9a block 79.4µM*, BAZ2B inh inconclusive, PLK1 PBD inh -11.6% and Sfp inh -2.2%.
